From PubChem BioAssay AID1224856 (National Center for Advancing Translational Sciences (NCATS), 2016)
Results filed as inconclusive are left out. A call without a number means that no potency is given here. The source made the active and inactive calls. Calls follow the shape of the dose curve; as a rule, active = well fitted curve in the direction sought with a large enough effect; inconclusive = small, poorly fitted or top-dose-only effect, or another doubt; inactive = no such curve, though single readings can be large or run the other way.

Assay: Cell viability assay for measurement of the protective activity of small molecules against cell death caused by Zika virus infection in human astrocytes
Conditions: human astrocytes ZIKV-induced death, ATP luminescence, 72 h; series mostly up to 46.1 µM
From the text: National Center for Advancing Translational Sciences [NCATS] Johns Hopkins University School of Medicine Florida State University Assay Overview: Zika virus infection causes cell death in certain cell types including human neural progenitor cells (hNPCs), astrocytes, and astrocytoma cell line (SNB-19). This cell viability assay measures the ATP content (level) in human astrocytes using a luminescence readout that is proportional to viable cell numbers. Decrease in the luminescence signal after Zika virus infection indicates the cell death caused by Zika virus. Small molecule inhibitors […] the decreased luminescence signal after Zika virus infection, indicating the protective effect of that small molecule on the cell death caused by Zika virus infection. This observed protective effect of small molecules against Zika virus induced cell death may result from inhibition of virus replication or cellular response to the virus infection.
Assay Protocol Summary: The medium for astrocytes contains AM basal medium (ScienCell, Cat.# 1801), AGS (ScienCell, Cat.# 1801), 10% FBS, and 1% Pen/Strep. The ATP content assay kit (PerkinElmer, Cat.# 6016731) was used to determine cell viability. The reagent was reconstituted and prepared as described by the manufacturer. Cells were seeded in 384- or 1536-well assay plates and cultured at 37 C with 5% CO2 for 16 to 20 hours. The typical cell seeding density in the 1536-well plate assay is 350 cells/well in 3 ul medium for astrocytes in the tissue cultured treated/PDL coated plates. Compounds were added to cells and incubated for one hour before addition of ZIKV solution to cells (2 FFU/cell). After incubation at 37 C with 5% CO2 for 72 hours, the reagent mixture of the ATP content assay kit was added to each well, followed by incubation at room temperature for 10 minutes. The luminescence intensity of the assay plates was measured using a ViewLux plate reader (PerkinElmer). […] The percentage inhibitions of the decreased cell viability by small molecule inhibitors were then calculated.

| Compound | Potency |
| --- | --- |
| COP(=S)(OC)SCN1C(=O)c2ccccc2C1=O | inactive |
| Cc1ccc([N+](=O)[O-])[c]2c1[O][Hg]2 | inactive |
| CN(C)c1ccc(/C=C2\C(=O)Nc3ccccc32)cc1 | inactive |
| O=C1NC(=O)C(=Cc2ccc(-c3ccc(F)cc3)o2)S1 | inactive |
| CC(=Cc1ccccc1)C=C1SC(=S)N(CC(=O)O)C1=O | inactive |
| O=C(O)c1ccccc1NCCc1ccccc1 | inactive |
| CCCS(=O)c1ccc2nc(NC(=O)OC)[nH]c2c1 (stereo not given) | inactive |
| N#C/C(=C\c1ccc(O)c(O)c1)C(=O)Nc1ccccc1 | inactive |
| O=S(=O)(O)CCSSCCS(=O)(=O)O | inactive |
| O=C1c2ccccc2C(=O)c2c1ccc(O)c2O | inactive |
| Clc1ccccc1-c1nc(-c2ccncc2)no1 | inactive |
| O[C@@H](COc1cccc2ncccc12)CN1CCN(C2c3ccccc3[C@@H]3[C@H](c4ccccc42)C3(F)F)CC1 (stereo not given in full) | inactive |
| Cc1csc(NC(=O)c2sc3nc4c(c(C(F)(F)F)c3c2N)CCC4)n1 | inactive |
| S=C(SSC(=S)N1CCCCC1)N1CCCCC1 | 7.74 µM (active) |
| O=C1C(Cl)=C(NCCN2CCOCC2)C(=O)c2ncccc21 | inactive |
| COc1cccc(-c2ccc(NC(=O)C3=C(C(=O)O)CCC3)c(F)c2)c1 | inactive |
| CC(=C(CCOC(=O)C(C)C)SSC(CCOC(=O)C(C)C)=C(C)N(C=O)Cc1cnc(C)nc1N)N(C=O)Cc1cnc(C)nc1N | inactive |
| NC(=O)c1cccc2[nH]c(-c3ccc([C@H]4CCCN4)cc3F)nc12 | inactive |
| CCCC(=O)OC[C@@H](OC(=O)CCC)[C@@H](OC(=O)CCC)[C@H](Cn1c2nc(=O)[nH]c(=O)c-2nc2cc(C)c(C)cc21)OC(=O)CCC | inactive |
| [O-][n+]1ccccc1SSc1cccc[n+]1[O-] | inactive |

| Compound | Potency |
| --- | --- |
| COc1cc2nc(N3CCN(C(=O)C4CCCO4)CC3)nc(N)c2cc1OC (stereo not given) | inactive |
| CNC(=O)c1ccccc1Sc1ccc2c(/C=C/c3ccccn3)n[nH]c2c1 | inactive |
| C[C@H](NC(=O)C(=O)Nc1ccccc1C(C)(C)C)C(=O)N[C@@H](CC(=O)O)C(=O)COc1c(F)c(F)cc(F)c1F | 3.88 µM (active) |
| CC(C)[C@H]1C(=O)N[C@H](CO)Cc2c[nH]c3cccc(c23)N1C | 1.09 µM (active) |
| C=CCCCCCCCCC(=O)O | inactive |
| CN1CC(=O)N/C1=N/C(=O)Nc1cccc(Cl)c1 | inactive |
| CC(C(=O)O)c1ccc(C(=O)c2cccs2)cc1 (stereo not given) | inactive |
| CC(C(=O)O)c1ccc(-c2ccccc2)c(F)c1 (stereo not given) | inactive |
| COc1ccc2nc(NC(=O)Nc3ccccc3)sc2c1 | inactive |
| CC(C)N[C@@H]1CCn2c(=O)[nH]c3cccc(c32)[C@@H]1O | inactive |
| O=c1oc2cc(O)ccc2s1 | inactive |
| Cc1ccc2c(n1)Oc1ccc(C(C)C(=O)OCC(=O)N(C)C)cc1C2 (stereo not given) | inactive |
| O=C(Nc1ccc(Br)cc1)c1cc(Br)cc(Br)c1O | inactive |
| COc1ccc(CC2=NN3C([C@@H](CCc4ccccc4)[C@@H](C)O)=NC(C)C3C(=O)N2)cc1OC (stereo not given in full) | inactive |
| COc1ccc(/C=C/C(=O)Nc2ccccc2C(=O)O)cc1OC | inactive |
| CC(C)(C)OC(=O)CN(Cc1ccc(Cl)cc1)Cc1ccc([N+](=O)[O-])s1 | inactive |
| C/C(=N\O)c1ccc(OCC(=O)N2CCCCC2)cc1 | inactive |
| O=C(O)CCC(=O)c1ccc(-c2ccccc2)cc1 | inactive |
| O=C(/C=C/c1ccc(O)cc1)c1ccc(O)cc1O | inactive |
| COc1cccc2c1C(=O)c1c(O)c3c(c(O)c1C2=O)C[C@@](O)(C(=O)CO)C[C@@H]3O[C@H]1C[C@H](N)[C@H](O[C@@H]2CCCCO2)[C@H](C)O1 | inactive |
